Results published in PubChem BioAssay.
Activity calls are given as the source filed them. Unless noted, no rule for the calls is given here.

How the values were obtained:
[1] = resazurin metabolic signal in HepG2 cells – cell-based, resazurin fluorescence, 24 h, PK04 Diversity Set, profiling panel (AID 1172); settings: HepG2 viability, higher = more signal
[2] = budding yeast growth changes without added modifier – OD600, strain BY4716, 24 h, basal condition, primary screen (AID 1173); settings: S. cerevisiae BY4716 growth, OD600, 24 h; higher = more signal, called active from +8 up or from −8 down
[3] = viability profiling in MM1S myeloma cells – cell-based, resazurin fluorescence, basal, 24 h, PK04 Diversity Set, profiling panel (AID 1174); settings: higher = more signal, called active from +8 up or from −8 down;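 also: MM1S multiple myeloma cell line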
[4] = target: Dihydroorotate dehydrogenase (quinone), mitochondrial (Plasmodium falciparum (isolate 3D7)) (UniProt Q08210); assay: inhibition of P. falciparum DHODH – biochemical, C-terminal His tag, absorbance 600 nm, primary screen (AID 1175); settings: PfDHODH enzyme, DCIP absorbance 600 nm; higher = more signal, called active from +8 up or from −8 down;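 also: recombinant parasite enzyme with a five histidine tag at its C terminus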
[5] = inhibition of PAO1 biofilm formation – strain PAO1, LB-PBS medium, absorbance 600 nm, primary screen (AID 1176); settings: P. aeruginosa PAO1 growth/biofilm, A600, 12 h; higher = more signal
[6] = growth modulation of vineyard yeast isolate – strain RM11-1a, OD600, basal, 24 h, primary screen (AID 1177);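 also: cultures grown under basal conditions with no added stressor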; settings: S. cerevisiae RM11-1a growth, OD600, 24 h; higher = more signal, called active from +8 up or from −8 down
[7] = growth of efflux-deficient E. coli DRC39 – strain DRC39, OD650, 24 h, E. coli filamentation inducers, primary screen (AID 1178);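 also: growth measured as culture turbidity by optical density at 650 nm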; settings: E. coli DRC39 acrAB, higher = more signal, called active from +8 up or from −8 down
[8] = growth of efflux-deficient E. coli DRC39 – strain DRC39, OD650, 48 h, E. coli filamentation inducers, primary screen (AID 1179);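 also: screen aims at cell division blockers that make cells filament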; settings: E. coli DRC39 delta-acrAB growth, higher = more signal, called active from +8 up or from −8 down
[9] = viability profiling in RPMI8226 myeloma cells – cell-based, resazurin fluorescence, basal, 24 h, PK04 Diversity Set, profiling panel (AID 1180); settings: higher = more signal;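 also: RPMI8826 multiple myeloma cell line at 5000 cells per well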
[10] = target: E3 ubiquitin-protein ligase XIAP (Homo sapiens) (UniProt P98170); assay: small molecules binding XIAP protein – biophysical, small-molecule microarray, fluorescence 635 nm, primary screen (AID 1181); settings: higher = more signal;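 also: score merges 667 nm emission and signal to noise over triplicate slides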
[11] = test system: XIP peptide (Xip251-270) binding; assay: XIP fragment 251-270 binding compounds – biochemical, small-molecule microarray, fluorescence 635/667 nm, 0.1 µg/mL protein, primary screen (AID 1182); settings: fluorescent protein binding, 635 nm, higher = more signal, called active from +8 up or from −8 down
[12] = test system: XIP peptide (Xip251-270); assay: compounds binding XIP fragment 251-270 – biochemical, small-molecule microarray, fluorescence 635/667 nm, 0.5 µg/mL protein, primary screen (AID 1183); settings: fluorescence 635 nm, higher = more signal
[13] = blood-stage malaria parasite viability loss – strain 3D7, DAPI fluorescence, 100 nL, primary screen (AID 1184);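 also: parasites grown inside human red blood cells in medium with human serum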; settings: P. falciparum 3D7 growth, 3 d, higher = more signal
[14] = target: Homeobox protein Hox-A13 (Mus musculus) (UniProt Q62424); assay: disruptors of Hoxa13 oligonucleotide interaction – biochemical, fluorescence polarization, labeled oligonucleotide, primary screen (AID 1185); settings: Hoxa13:DNA binding, 15 min, higher = more signal, called active from +8 up or from −8 down
[15] = blockers of DNA damage checkpoint Chk1 activation – imaging, HeLa, hydroxyurea, phospho-Chk1 antibody, percent positive cells, primary screen (AID 1186); settings: hydroxyurea-induced phospho-Chk1 immunofluorescence imaging, higher = more signal
[16] = blockers of DNA damage checkpoint Chk1 activation – imaging, HeLa, hydroxyurea, phospho-Chk1 nuclear intensity, primary screen (AID 1187); settings: hydroxyurea-induced phospho-Chk1 immunofluorescence imaging, higher = more signal

Chain of Homeobox protein Hox-A13 (Mus musculus) (Q62424 whole entry, looked up): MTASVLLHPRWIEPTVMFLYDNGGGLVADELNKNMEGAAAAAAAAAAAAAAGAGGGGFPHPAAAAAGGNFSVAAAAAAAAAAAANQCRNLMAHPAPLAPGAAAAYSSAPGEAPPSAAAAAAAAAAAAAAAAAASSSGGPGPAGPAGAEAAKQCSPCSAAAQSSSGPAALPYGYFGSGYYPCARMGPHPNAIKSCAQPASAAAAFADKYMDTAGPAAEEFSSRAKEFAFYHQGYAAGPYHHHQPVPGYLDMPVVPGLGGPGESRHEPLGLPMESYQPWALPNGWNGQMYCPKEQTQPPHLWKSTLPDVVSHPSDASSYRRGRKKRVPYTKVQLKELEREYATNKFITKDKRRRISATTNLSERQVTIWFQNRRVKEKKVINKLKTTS
Chain of E3 ubiquitin-protein ligase XIAP (Homo sapiens) (P98170 whole entry, looked up, the tested form may be a part): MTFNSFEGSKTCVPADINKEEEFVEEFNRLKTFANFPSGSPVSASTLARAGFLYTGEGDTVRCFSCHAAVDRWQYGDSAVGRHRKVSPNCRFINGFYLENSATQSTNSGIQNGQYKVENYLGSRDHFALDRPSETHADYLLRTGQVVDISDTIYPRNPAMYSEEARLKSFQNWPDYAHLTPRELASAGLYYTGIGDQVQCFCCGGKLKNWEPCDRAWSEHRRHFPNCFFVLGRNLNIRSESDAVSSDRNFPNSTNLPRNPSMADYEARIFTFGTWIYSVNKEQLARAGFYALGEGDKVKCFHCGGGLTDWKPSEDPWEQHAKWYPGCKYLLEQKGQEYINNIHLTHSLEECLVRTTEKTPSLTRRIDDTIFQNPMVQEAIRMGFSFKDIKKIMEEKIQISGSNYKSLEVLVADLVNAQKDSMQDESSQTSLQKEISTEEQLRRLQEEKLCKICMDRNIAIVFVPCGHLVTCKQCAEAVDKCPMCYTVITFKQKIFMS
Chain of Dihydroorotate dehydrogenase (quinone), mitochondrial (Plasmodium falciparum (isolate 3D7)) (Q08210 whole entry, looked up): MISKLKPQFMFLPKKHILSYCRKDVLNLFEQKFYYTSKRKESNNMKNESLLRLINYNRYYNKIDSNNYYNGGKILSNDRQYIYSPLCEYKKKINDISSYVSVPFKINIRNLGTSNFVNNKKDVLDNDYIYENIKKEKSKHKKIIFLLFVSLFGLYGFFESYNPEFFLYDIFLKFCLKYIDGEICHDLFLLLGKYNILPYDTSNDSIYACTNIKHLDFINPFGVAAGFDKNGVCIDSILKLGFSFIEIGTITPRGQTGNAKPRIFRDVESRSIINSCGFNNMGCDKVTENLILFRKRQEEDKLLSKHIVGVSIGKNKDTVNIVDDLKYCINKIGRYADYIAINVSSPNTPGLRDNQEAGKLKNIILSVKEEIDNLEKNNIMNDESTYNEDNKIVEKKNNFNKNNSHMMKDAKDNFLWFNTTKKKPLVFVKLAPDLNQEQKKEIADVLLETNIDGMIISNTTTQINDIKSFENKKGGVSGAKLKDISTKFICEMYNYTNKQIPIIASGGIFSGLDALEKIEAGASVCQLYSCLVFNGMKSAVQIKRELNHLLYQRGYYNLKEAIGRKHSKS

| SMILES | z-score [1] | z-score [2] | z-score [3] | composite z-score [4] | z-score [5] | z-score [6] | z-score [7] | z-score [8] | z-score [9] | composite z-score [10] | composite z-score [11] | composite z-score [12] | z-score [13] | z-score [14] | z-score [15] | z-score [16] |
| --- | --- | --- | --- | --- | --- | --- | --- | --- | --- | --- | --- | --- | --- | --- | --- | --- |
| COCCOC(=O)N1C(=O)[C@@]2(c3cc(C#CCC(C(=O)OC)C(=O)OC)ccc31)[C@H](c1ccc(OCCO)cc1)N1[C@H](c3ccccc3)[C@H](c3ccccc3)OC(=O)[C@H]1[C@@H]2C(N)=O | 0.331 | 1.87 (inactive) | -0.22 (inactive) | -1.15 (inactive) | 2.32 (inactive) | 2.34 (inactive) | -0.102 (inactive) | -0.554 (inactive) | -0.112 | 0.049 | 0.335 (inactive) | 0.803 | -1.96 | -1.07 (inactive) | -0.154 (inactive) | 0.0321 (inactive) |
| CC(C)C[C@@H]1NC(=O)[C@@]23C(=O)N[C@@H](Cc4ccccc4)C2[C@H](C)[C@@]2(C)O[C@H]2C3/C=C/C/C=C\CNC(=O)[C@@H]2CCCN2C1=O (stereo not given in full) | -0.462 | -0.47 (inactive) | 0.17 (inactive) | -0.487 (inactive) | 0.577 (inactive) | -0.0014 (inactive) | -0.536 (inactive) | -0.146 (inactive) | -0.39 | -0.207 | -0.0982 (inactive) | -0.791 | 0.817 | -6.29 (inactive) | -0.118 (inactive) | 0.275 (inactive) |
| CCCCC(O)C1C=CC2C(=O)N(Cc3ccccc3)C(=O)C2N1n1cnnc1 (stereo not given) | -1.23 | 0.0393 (inactive) | -0.748 (inactive) | 0.504 (inactive) | 0.148 (inactive) | -0.601 (inactive) | -0.395 (inactive) | -0.436 (inactive) | -0.409 | 0.0937 | 0.506 (inactive) | 0.856 | -1.33 | -1.62 (inactive) | 0.737 (inactive) | 0.0163 (inactive) |
| CCCCCCCCCCC(O)C1C=CC2C(=O)NC(=O)C2N1Nc1ccccn1 (stereo not given) | -2.19 | -10.4 (active) | -2.8 (inactive) | 0.364 (inactive) | 2.43 (inactive) | -5.05 (inactive) | -2.29 (inactive) | -3.65 (inactive) | -1.64 | 0.0153 | -0.0785 (inactive) | -0.0706 | 1.05 | -2.89 (inactive) | 0.764 (inactive) | 0.554 (inactive) |
| COCCCNC(=O)[C@@]1(Cc2ccccc2CN=[N+]=[N-])N=C(c2ccc(OCCCO)cc2)O[C@H]1c1ccccc1N=[N+]=[N-] | -0.208 | -0.255 (inactive) | -1.18 (inactive) | 1.13 (inactive) | 0.413 (inactive) | 0.587 (inactive) | 1.86 (inactive) | 1.08 (inactive) | -2.65 | -0.0592 | 0.167 (inactive) | 0.668 | -2.22 | -2.62 (inactive) | -0.498 (inactive) | -0.475 (inactive) |
| COCCOC(=O)N1C(=O)[C@@]2(c3cc(C#Cc4ccc(OC)cc4)ccc31)[C@H](c1ccc(OCCO)cc1)N1[C@H](c3ccccc3)[C@H](c3ccccc3)OC(=O)[C@H]1[C@@H]2C(N)=O | -0.83 | 1.71 (inactive) | -1.85 (inactive) | -0.675 (inactive) | 3.36 (inactive) | 2.82 (inactive) | 0.721 (inactive) | 0.366 (inactive) | -2.36 | 0.269 | 1.12 (inactive) | 0.758 | -1.97 | -0.245 (inactive) | 0.105 (inactive) | 0.247 (inactive) |
| COCCCNC(=O)[C@]1(Cc2ccccc2CN=[N+]=[N-])N=C(c2ccc(OCCCO)cc2)O[C@@H]1c1ccccc1CN=[N+]=[N-] | -0.504 | 0.409 (inactive) | -2.2 (inactive) | 0.502 (inactive) | 1.29 (inactive) | -0.605 (inactive) | 0.445 (inactive) | 0.0972 (inactive) | -2.03 | 0.0427 | 0.22 (inactive) | 0.744 | -2.48 | -2.43 (inactive) | -0.0731 (inactive) | -0.303 (inactive) |
| [N-]=[N+]=NCc1ccccc1[C@H]1OC(c2ccc(OCCCO)cc2)=N[C@@]1(Cc1ccccc1N=[N+]=[N-])C(=O)N1CCCCC1 | -0.585 | -0.707 (inactive) | -2.42 (inactive) | -0.062 (inactive) | 0.879 (inactive) | 1.66 (inactive) | -0.457 (inactive) | 0.495 (inactive) | -2.94 | -0.0062 | 0.538 (inactive) | 0.831 | -2.15 | -0.972 (inactive) | -0.335 (inactive) | -0.35 (inactive) |
| CC(C)=CCCC(C)=CC(O)C1C=CC2C(=O)N(c3ccccc3)C(=O)C2N1Nc1ccc([N+](=O)[O-])cc1 (stereo not given) | -0.674 | -1.14 (inactive) | -0.753 (inactive) | -0.697 (inactive) | 0.492 (inactive) | -0.853 (inactive) | -1.49 (inactive) | -1.43 (inactive) | -0.276 | 0.0817 | 0.174 (inactive) | 0.817 | -0.0908 | -4.57 (inactive) | 0.458 (inactive) | -0.178 (inactive) |
| CCOc1cc(C(O)C2C=CC3C(=O)NC(=O)C3N2Nc2ccccn2)ccc1O (stereo not given) | -1.35 | 1.67 (inactive) | -1.33 (inactive) | 0.21 (inactive) | 0.599 (inactive) | 0.24 (inactive) | -1.17 (inactive) | -0.0662 (inactive) | -0.672 | 0.0652 | 0.113 (inactive) | 0.0151 | -0.296 | -0.998 (inactive) | 0.861 (inactive) | 0.746 (inactive) |
